DT40 TDP1 no CPT – qHTS for Inhibitors of human tyrosyl-DNA phosphodiesterase 1 (TDP1): qHTS in cells in absence of CPT; AID 686978, 2013; DT40 Tdp1-/- hTDP1 cells, no CPT, ATP luminescence, 48 h; 420,000 tested, 15% active; Potency, µM (doses to about 46.2 µM), without a hit: at the highest dose activity change, negative = growth inhibition, hits mostly inhibitors; further: nearly all actives have a fitted effect of over 55% in size
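Chicken DT40 Tdp1-/- cells stably complemented with human TDP1 were seeded at 400 cells/well with DMSO in place of 20 nM camptothecin. After compound pinning, cells grew at least 48 hr at 37 °C; viability read by CellTiter-Glo luminescence.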
HT1080 IDH1KD tx – HT-1080 IDH1 knockdown cell toxicity (counter line); 360,000 tested, 2% active; Potency, µM (doses to about 46.1 µM), for inactives: top-dose activity, negative = toxicity, hits mostly cytotoxic; HT-1080 IDH1 knockdown viability, ATP luminescence, 48 h;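 further: 0% = DMSO wells and -100% = cell-free medium wells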
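Assay cells: HT-1080 with IDH1 knockdown, 750 per well, RPMI/5% FBS. Exposure: 48 h at 37 °C following 2 h pre-incubation. Read: CellTiter-Glo luminescence; fitted concentration-response, curve class assigned.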
KB-3-1 tox – kills parental KB-3-1 adenocarcinoma cells; KB-3-1 viability, CellTiter-Glo ATP luminescence, 72 h; Potency, µM (highest dose often 46.1 µM), most hits filed as cytotoxic; 400,000 tested, 1.4% active; further: nearly all actives have a fitted effect of over 60% in size
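Parental KB-3-1 viability, qHTS format: 72 h compound exposure, 37 °C; CellTiter-Glo; media-only wells and DMSO plates as controls; concentration-effect fits on corrected data.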
KB-V1 MDR tox – KB-V1 MDR subline cytotoxicity. KB-V1 MDR cells viability, CellTiter-Glo, 72 h. 400,000 tested, 3.4% active. Potency, µM (titrated, usually from 46.1 µM), actives largely listed as cytotoxic; further: nearly all actives have a fitted effect of over 60% in size
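In this primary screen, KB-V1 cells overexpressing P-gp are incubated with library compounds (lowest to highest concentration) for 72 h at 37 degrees C before a luminescent ATP viability read.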
HT1080-NT tox – kills 2HG-producing HT-1080-NT fibrosarcoma cells; HT-1080-NT fibrosarcoma viability, CellTiter-Glo ATP luminescence, 48 h; Potency, µM (series often up to 46.1 µM), without a hit: top-dose activity, negative = less viability, most hits filed as cytotoxic; 360,000 tested, 1.6% active; AID 686970;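 further: NT is the 2HG producing partner of a matched IDH1 knockdown line; 0% = DMSO-treated cells and -100% = media-only wells without cells; nearly all actives have a fitted effect of over 55% in size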
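Luminescent CellTiter-Glo readout after 48 hours of compound exposure at 37 degrees C defined viability of HT-1080-NT cells. Activity was normalized to DMSO wells and cell-free media wells; concentration-response curves were fitted and assigned curve classes.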
TDP1 cell CPT – DT40-hTDP1 cell growth loss with CPT. 420,000 tested, 12% active. chicken DT40 Tdp1-/-;hTDP1 cells + 20 nM CPT, ATP luminescence, 48 h. Potency, µM (doses to about 46.2 µM), inactives show at the highest dose activity change, negative = growth inhibition, usual class: inhibitors; further: nearly all actives have a fitted effect of over 55% in size
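Chicken DT40 Tdp1-/- cells stably complemented with human TDP1 were seeded at 400 cells/well in medium containing 20 nM camptothecin, exposed to pin-transferred compounds, and grown at 37 °C for at least 48 hr. Viability was read as ATP luminescence.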
* marks the source's active call; other numbers are inactive results; i = inactive; ? = inconclusive; / = no result given. A selection: hits, their analogues and other compounds. The true share with any hit is near 19%. The call rests on the fitted dose curve; in most records, active means well fitted curve in the direction sought with a large enough effect; inconclusive means small, poorly fitted or top-dose-only effect, or another doubt; inactive means no such curve, though single readings can be large; an effect the other way counts as inactive or inconclusive. Unless noted, on the % scale 0 is the no-effect control and ±100 the full control effect; potency means the concentration at half of the fitted maximal effect.

SMILES | DT40 TDP1 no CPT | HT1080 IDH1KD tx | KB-3-1 tox | KB-V1 MDR tox | HT1080-NT tox | TDP1 cell CPT
O=C1CC(Sc2cccs2)C(=O)N1c1ccccc1 (stereo not drawn) | 3.7µM* | -23% | i | i | -14% | 3.7µM*
COc1cccc(/C=N/NC(=O)C(=O)N/N=C/c2cccc(OC)c2OC)c1OC | -12% | 23µM* | i | i | ? | 22%
COc1cc(NC(=O)c2ccc(S(=O)(=O)N(C)c3ccccc3OC)cc2)cc(OC)c1 | 21µM* | -1% | i | i | -22% | 18µM*
COc1ccc(C2C=C(c3ccccc3)Nc3nc(NC(C)=O)nn32)cc1 (stereo not drawn) | ? | / | i | i | / | -27%
COc1ccc2c(c1)CCC1C2=NN(/C(C)=C\C(C)=O)C1c1ccc(F)cc1 (stereo not drawn) | ? | -1% | i | i | 0% | 18µM*
C=CCSc1nnc(-c2sc(-c3ccccc3)nc2C)n1C | -22% | 4% | i | i | 14% | ?
C=CCc1c(C)nc2nc(SCC(=O)Nc3ccccc3CC)nn2c1C | ? | / | / | / | / | -30%
CCOC(Cn1c(-c2ccc(OC)cc2)nc2ccccc21)OCC | 16µM* | -13% | i | i | -4% | 23µM*
Cc1cc(Cl)cc(Cl)c1OCC(=O)NCc1ccco1 | 18µM* | -12% | i | i | -9% | ?
O=C(NNC(=O)C1CCC(C(=O)NNC(=O)c2cccs2)CC1)c1cccs1 (stereo not drawn) | -8% | 1% | i | i | -6% | 2%
CNC(=O)c1ccc(CSc2nc3ccncc3n2Cc2ccc(C)cc2)cc1 | ? | / | i | i | / | ?
CN(C[C@@H](CC1CCCCC1)N(C[C@H](Cc1ccccc1)N(CCc1ccccc1)N=O)N=O)N=O | ? | 11% | i | i | 1% | 23µM*
CC1(C)Cc2c(sc(NC(=O)c3ccc(C(=O)c4ccccc4)cc3)c2C(N)=O)C(C)(C)N1 | ? | 9.2µM* | ? | ? | 10µM* | ?
CC(C)Oc1ccc(C(=O)NCC(c2ccc(N(C)C)cc2)N2CCc3ccccc32)cc1 (stereo not drawn) | 21µM* | / | i | i | / | 9.2µM*
O=C(Nc1ccc(Cl)cc1)N1CCCN(Cc2ccc(F)cc2)C1 | 21µM* | ? | ? | ? | ? | 23µM*
Cc1c(Nc2ncnc3c2cnn3-c2ccccc2)c(=O)n(-c2ccccc2)n1C | -21% | -9% | i | ? | -3% | ?
Cc1cc(C)c2[nH]c(C)c(CN3CCCCCC3)c(=O)c2c1 | -23% | 0% | i | i | 1% | -7%
O=C1C(c2ccccc2)=[N+]([O-])c2ccccc21 | 4.1µM* | ? | ? | ? | ? | 5.2µM*
CCOc1ccc2nc(N3CCC(C(=O)N4CCN(c5ccccn5)CC4)CC3)sc2c1 | 6.5µM* | -15% | ? | i | -17% | 5.8µM*
CC(=O)c1cccc(NC(=O)CSc2nc3ccccc3nc2Cc2ccc(F)cc2)c1 | -30% | / | / | / | / | ?
CCOC(=O)c1c(C)[nH]c(C)c1S(=O)(=O)N1CCC(C(=O)N2CCN(c3ccccc3)CC2)CC1 | -25% | / | i | i | / | -18%
Cc1ccc(S(=O)(=O)N(C)CC(=O)NCCCn2ccnc2)cc1 | -2% | 14% | i | i | 25% | 0%
CNC(=S)N1N=C(c2cccs2)CC1c1ccc(OC)cc1 (stereo not drawn) | -2% | -17% | i | i | -15% | -5%
CC1=C(C(=O)N(C(C)C)C(C)C)CC(CC(=O)NC2CCCCC2)C(=O)N1Cc1ccc(F)cc1 (stereo not drawn) | ? | 17% | i | i | 13% | ?
COc1ccccc1-c1sc2ccccc2c1-c1ccc2c(c1)OCCO2 | ? | -2% | i | ? | 21% | ?
C=CCNC(=S)NNC(=O)c1ccc(OCCCC)cc1 | -25% | -1% | i | i | 1% | -13%
